Source: PubChem BioAssay (several laboratories)
PABP FP inh = blocks human PABP binding to poly(A) RNA | inhibition, % at 35 µM | AID 2014 | P11940 | 290,000 tested, 1% active | fluorescence polarization;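 note: calls also rest on retests at 20 µM and on dose response follow-up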
Target sequence (P11940 whole entry, looked up): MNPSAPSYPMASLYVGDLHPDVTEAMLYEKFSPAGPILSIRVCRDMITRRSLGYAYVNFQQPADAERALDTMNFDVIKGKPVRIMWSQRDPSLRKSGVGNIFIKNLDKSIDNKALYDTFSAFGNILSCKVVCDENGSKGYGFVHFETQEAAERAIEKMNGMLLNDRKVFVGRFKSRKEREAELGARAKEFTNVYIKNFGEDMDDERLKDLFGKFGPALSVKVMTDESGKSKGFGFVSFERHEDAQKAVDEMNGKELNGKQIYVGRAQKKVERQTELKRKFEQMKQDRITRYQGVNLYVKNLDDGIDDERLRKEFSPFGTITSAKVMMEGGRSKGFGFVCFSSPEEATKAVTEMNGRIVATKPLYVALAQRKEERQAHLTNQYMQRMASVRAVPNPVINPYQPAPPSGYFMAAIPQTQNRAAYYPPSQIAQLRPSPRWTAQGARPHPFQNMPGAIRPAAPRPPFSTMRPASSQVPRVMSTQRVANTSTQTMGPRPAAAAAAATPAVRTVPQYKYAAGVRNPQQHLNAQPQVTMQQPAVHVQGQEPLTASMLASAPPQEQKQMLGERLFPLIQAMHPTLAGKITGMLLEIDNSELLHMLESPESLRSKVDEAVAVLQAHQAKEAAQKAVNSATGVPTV
MLLE-PAM2 inh = inhibitors of microRNA-mediated deadenylation, human PABP1 MLLE binding. inhibition, % at 20 µM. GST-MLLE / FITC-PAM2 fluorescence polarization. 360,000 tested, 0.36% active. AID 588489; in the data active = inhibition above about 35%, passing the limit was not always enough
eIF4H FP inh = inhibitors of RNA binding by human eIF4H | Q15056 | eIF4H fluorescence polarization binding assay | inhibition, % at 35 µM | 290,000 tested, 0.94% active | AID 2012;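 note: calls also rest on retests at 20 µM and on dose response follow-up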
PERK inh = blocks human PERK kinase | Q9NZJ5 | CHO PERK-DD fusion, SEAP luminescence translation reporter | inhibition, % at 5.6 µM | 220,000 tested, 0.17% active | AID 1416;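 active = inhibition above the mean inhibition of all tested compounds plus 3 SD, set separately per screening campaign, cut at about 2.9% in these data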;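 note: PERK kinase domain activated by AP20187 dimerizer at 100 nM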
eIF4E-4G inh = blocks eIF4E binding to eIF4G; P63073+Q04637; TR-FRET eIF4E-eIF4GI(517-606) binding, 2 h; inhibition, % at 21.7 µM; 220,000 tested, 0.37% active;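 active = inhibition above about 30%, limit read from the data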
Of the large screens only hits and unclear results are named; the others gave an inactive call; [ ] = another dose, or the depositor's remark. An excerpt weighted towards active compounds, which were near 1.6% of everything screened. Unless noted, the rule behind the calls is not given here.

CC(=O)c1c(Cl)nc2cccc3c2c1-c1ccccc1C3=O	MLLE-PAM2 inh 50 (no result: PERK inh, eIF4E-4G inh)
Cc1ccccc1NC(=O)CN1C(=O)S/C(=C\c2cccn2-c2cccc(C(=O)O)c2)C1=O	PABP FP inh 38, eIF4H FP inh 81
CCCCc1c(O)nc(SCC(=O)c2ccccc2)[nH]c1=O	MLLE-PAM2 inh 39
N#C/C(=C/c1ccc(N2CCOCC2)c([N+](=O)[O-])c1)C(N)=O	PABP FP inh 1.5, eIF4H FP inh 62
CCOc1ccccc1-c1c2cc(O)c(=O)cc-2oc2cc(O)c(O)cc12	eIF4H FP inh inconclusive
CC(NCc1cccnc1)c1ccccc1 (stereo not drawn)	none (no result: PERK inh, eIF4E-4G inh)
Cc1c(C(=O)NC(=S)Nc2ccc3c4c(cccc24)CC3)cccc1[N+](=O)[O-]	MLLE-PAM2 inh 42
O=C(Nc1cccc(-c2nc3cccnc3s2)c1)C1c2ccccc2Oc2ccccc21	eIF4E-4G inh 34
CC(C)n1nc(C(=O)Oc2cccc(Cl)c2Cl)c2ccccc2c1=O	PABP FP inh 60, eIF4H FP inh 3.7
CC(OC(=O)c1cc(=O)c2cc(Cl)ccc2o1)C(=O)N1CCCC1 (stereo not drawn)	none (no result: PABP FP inh, eIF4H FP inh, PERK inh, eIF4E-4G inh)
O=C(NC1=NCCS1)c1csc2ccccc12	MLLE-PAM2 inh 36
O=C(c1ccccc1C(=O)N1CCN(c2ccccc2)CC1)N1CCN(c2ccccc2)CC1	PABP FP inh 118, eIF4H FP inh 127
CCSC1(SCC)N=C(N)C2(C#N)C(c3ccccc3)NC3=C(CCC3)C12C#N (stereo not drawn)	PABP FP inh 75, eIF4H FP inh 72
CCSc1nnc(-c2cc(Br)ccc2NC(C)=O)c(=O)[nH]1	eIF4E-4G inh 96
Cc1cccc(NC(=O)CN2C(=O)S/C(=C\c3cccn3-c3cccc(C(=O)O)c3)C2=O)c1	none
O=c1/c(=C\c2cc([N+](=O)[O-])cc([N+](=O)[O-])c2O)sc2nc3ccccc3n12	eIF4E-4G inh 30
O=C1[C@H]2[C@@H](c3ccc(C(F)(F)F)cc3)N[C@]3(CCCN(Cc4ccco4)C3=O)[C@H]2C(=O)N1Cc1ccccc1	none (no result: PABP FP inh, eIF4H FP inh, PERK inh, eIF4E-4G inh)
CCCCC(=O)N1CCN(c2ccc(OC)cc2[N+](=O)[O-])CC1	none
O=c1/c(=C/c2ccccn2)sc2nc3ccccc3n12	PABP FP inh inconclusive, eIF4H FP inh inconclusive
c1ccc(-c2nn3c(Cn4nnc5ccccc54)nnc3s2)cc1	none
O=C(CSC1=NCCS1)Nc1ccccc1F	MLLE-PAM2 inh 43
COC(=O)\C(C(C)=O)=C(/C=C/C=C/N(C)C)N(C)C	PABP FP inh inconclusive, eIF4H FP inh inconclusive
O=C(Nc1ccc2oc(-c3ccc(Cl)c(Cl)c3)nc2c1)c1ncn[nH]1	PABP FP inh 8.3, eIF4H FP inh inconclusive
NC(=O)c1sc2nc(-c3ccccc3)ccc2c1N	none (no result: PERK inh, eIF4E-4G inh)
c1ccc2c(c1)CCN(C1CCCCC1)C2	none (no result: PERK inh, eIF4E-4G inh)
CN1C(=O)c2cccc(NCCCCCCN3C(=O)c4ccccc4C3=O)c2C1=O	none
O=[N+]([O-])c1ccc(-c2nc(=S)c3c(o2)CCCC3)cc1	MLLE-PAM2 inh 45
O=c1cc2oc3cc(O)c(O)cc3c(-c3ccccc3O)c-2cc1O	PABP FP inh inconclusive, eIF4H FP inh inconclusive, PERK inh 3.1
COC(=O)/C(C(C)=O)=C(/C=C/C=C/N(C)C)N(C)C	PABP FP inh 72, eIF4H FP inh 80
O=c1cc(O)c(-c2ccc(Cl)cc2)c(Cl)[nH]1	none
COc1ccc([C@H]2C[C@@H](O)[C@H](n3cc(COC(=O)c4ccccc4)nn3)CN2C(=O)C2CCCCC2)cc1	none (no result: PABP FP inh, eIF4H FP inh, PERK inh, eIF4E-4G inh)
COc1ccc(C(=O)NC(=S)Nc2ccc3c4c(cccc24)CC3)cc1OC	PABP FP inh 64, eIF4H FP inh 12
Cc1csc(N/N=C/c2ccc(O)c([N+](=O)[O-])c2)n1	PABP FP inh 23, eIF4H FP inh 68
COc1ccc(N2Cc3cccc(C(=O)O)c3C2=O)cc1	PABP FP inh 68, eIF4H FP inh 93
Nc1c(C(=O)Nc2ccc(Br)cc2)sc2nc(-c3ccco3)ccc12	PABP FP inh 50, eIF4H FP inh 81
CCC(C)C(CO)NCCCn1cnc2c(SC)ncnc21 (stereo not drawn)	none (no result: PABP FP inh, eIF4H FP inh, PERK inh, eIF4E-4G inh)
Cc1ccc(-c2csc3nc(CN(C)Cc4ccccc4)[nH]c(=O)c23)cc1	PABP FP inh 0.3, eIF4H FP inh 98
Cc1ccc(NC(=O)/C(=C\c2ccc([N+](=O)[O-])cc2)NC(=O)c2ccccc2)cc1	none
CCOC(=O)C1=C(c2ccccc2)NC(N)=NC1c1ccc(OCc2ccc(Cl)cc2)c(OC)c1 (stereo not drawn)	eIF4E-4G inh 37
